The text below walks through data of PubChem BioAssay (NCI).

The panel holds about 83,000 compounds, 20% with a hit somewhere; the sample as a whole holds those more often.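 Values shown are percent growth following 48 h exposure of cells in 96-well plates to a single concentration of compound; below 10 was considered active.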 Values without a mark were called inactive. Calls of active or inactive are those of the source.

The test system of the assay is UACC-62 melanoma. Put plainly: NCI-60 one-dose screen, 48 h (100 = growth as untreated, 0 = no growth, -100 = all killed). As to conditions: 10 µM unless noted. The procedure:
Growth inhibition of the UACC-62 human tumor cell line is measured as a screen for anti-cancer activity. Cells are grown in 96 well plates and exposed to the test compound for 48 hours. Compounds are tested at a single concentration, which is 10^-5 M for most compounds. The reported endpoint is percent growth (GI% or GIPRCNT), where numbers from 0 - 100% represent growth inhibition, and numbers from -100% - 0 represent cell death. For example, a value of 40 represents 60% growth inhibition. A value of 0 means no net growth occurred over the course of the experiment. A value of -40 indicates 40% of cells at the beginning of the experiment died by the end of the experiment. A value of -100 means all cells are dead at the end of the experiment.
NCI-60 Human Tumor Cell Lines Screen was performed using the standard one-dose NCI protocol, which is described in more detail at https://dtp.cancer.gov/discovery_development/nci-60/default.htm.
Compounds with GIPRCNT values below 10 were considered active. Activity score was based on GIPRCNT using the following formula: […]
Score is 0 for GIPRCNT values of 100 or above, 50 for GIPRCNT values of 0, and 100 for GIPRCNT values of -100.
Regarding `CCCc1cc2cc(-n3nc(C)c4c3CC(C)(C)CC4=O)cc(NC3CCC(O)CC3)c2c(=O)[nH]1` (stereo not given), the growth is 14.1%.
In the case of `CNC(=O)c1cc(Oc2cccc3nc(Nc4ccc(Oc5ccccc5)cc4)ccc23)ccn1`, the growth was 62.6%.
As to `O=S1(=O)OC(c2cc(Cl)c(O)c(Br)c2)(c2cc(Cl)c(O)c(Br)c2)c2ccccc21`, the growth is 97.1%.
On to `CC(CCCC(=O)O)c1ccoc1` (stereo not given), for which the growth was 107%.
Turning to `Cn1cnc(-c2cc3nccc(Oc4ccc(NC(=S)NC(=O)Cc5ccccc5)cc4F)c3s2)c1`, the growth was 93.8%.
Regarding `N#CC(C#N)=NO`, the growth was 102%.
In the case of `O=C(O)c1ccc(Nc2ncc3c(n2)-c2ccc(Cl)cc2C(c2c(F)cccc2F)=NC3)cc1`, the growth was 51.6%.
In the case of `N#Cc1c(-c2ccc(C(F)(F)F)cc2)c(F)c(NCCC2CCC(O)C2)n2c1nc1ccccc12` (stereo not given), the growth is 72.7%.
In the case of `COc1cc2c(Oc3ccc(NC(=O)C4(C(=O)Nc5ccc(F)cc5)CC4)cc3F)ccnc2cc1OCCCN1CCOCC1`, the growth is -67.8% (active).
Turning to `c1cc(OCCN2CCCCC2)cc(-c2n[nH]c3ccc(-c4ncn[nH]4)cc23)c1`, the growth is 31.9%.
The figure for `CCCC(=O)OCC1OC(n2cnc3c(=S)nc(N)[nH]c32)C(OC(=O)CCC)C1OC(=O)CCC` (stereo not given) is 8.36% (active); for `Cn1ccnc1C(=O)/C=C/c1ccc(CC(=O)Nc2ccc(C(F)(F)F)cc2)cc1` it is 27.9%.
With `CCN(CC)CCN1C(=O)c2cccc3c(-c4ccc5c(c4)ncn5C4CCCCC4)ccc(c23)C1=O`, the growth was 22%.
Turning to `CS(=O)(=O)CCNCc1ccc(-c2ccc3ncnc(Nc4ccc(OCc5cccc(F)c5)c(Cl)c4)c3c2)o1`, the growth was -52.4% (active).
Next, `Cn1cc(-c2[nH]c3cc(NC(=O)[C@H](N)C4CCCCC4)cc4c3c2C=NNC4=O)cn1`: 26.1%; `C=CC(=O)Nc1cc(Nc2nccc(-c3cn(C)c4ccccc34)n2)c(OC)cc1N(C)CCN(C)C`: -68.8% (active); `Cc1c(Cn2c(C)nc3c(C(=O)O)cc(N4CCOCC4)cc32)cccc1C(F)(F)F`: 65.5%.
The figure for `COc1ccc2c(CCC(c3ccccc3)c3ccccc3)c3[n+](cc2c1OC)CCc1cc2c(cc1-3)OCO2` is -43.5% (active); for `O=C(Nc1ccc(-c2ccnc(Nc3ccc(N4CCOCC4)cc3)n2)cc1)[C@@H]1CCCN1` it is 68.5%.
As to `N#CCNC(=O)c1ccc(-c2ccnc(Nc3ccc(N4CCOCC4)cc3)n2)cc1`, the growth is 34%.
On to `NC(=O)c1n[nH]n2c1nc(=O)c1c3c(sc12)CCCC3`, for which the growth is 103%.
The figure for `COc1cc2nc(Nc3cccc(Cl)c3)nc(N)c2cc1OC` is 96.3%; for `Cn1ncc(Cl)c1-c1cc(C(=O)N[C@H](CN)Cc2ccc(F)c(F)c2)oc1Cl` it is -78.5% (active); for `OCCNC(=S)Nc1ccc(-c2nc(N3C[C@H]4CC[C@@H](C3)O4)c3cccn3n2)cc1` it is -36.5% (active).
`CN1CCN(c2ccc(OC(F)(F)F)c(Nc3ncc4c(n3)-c3c(c(C(N)=O)nn3CCO)CC4)c2)CC1`: the growth is 35.9%.
On to `COc1cc(OC)c(C(=O)/C=C/c2cc3c(cc2OCc2ccccc2)OC(C)(C)CC3)cc1CC=C(C)C`, for which the growth is 38.7%.
The figure for `O=C(Nc1cnn2ccc(N3CCC[C@@H]3c3cc(F)ccc3F)nc12)N1CC[C@H](O)C1` is 99%; for `O=C(Nc1ccc(C2=NCCCN2)cc1)c1ccc(C(=O)Nc2ccc(C3=NCCCN3)cc2)nc1` it is 99.5%.
Regarding `CS(=O)(=O)N1CCN(Cc2cc3nc(-c4cccc5[nH]ncc45)nc(N4CCOCC4)c3s2)CC1`, the growth was -14.2% (active).
On to `COc1ccc2c(CCCc3ccc(Cl)cc3Cl)c3[n+](cc2c1OC)CCc1cc2c(cc1-3)OCO2`, for which the growth was -68.2% (active).
With `COc1c(OCCCN2CCOCC2)ccc2c3n(c(=NC(=O)c4cnc(N)nc4)nc12)CCN3`, the growth is -48.9% (active).
For `O=C1NC(=O)C(c2cnc3ccccn23)=C1c1cn2c3c(cc(F)cc13)CN(C(=O)N1CCCCC1)CC2`, the growth is 40.1%.
For `COc1cc2c(cc1O)c(=O)n(CCN(C)C)c1c3cc4c(cc3ncc21)OCO4`, the growth was -54.2% (active).
Next, `Cc1ccc(-[n+]2c3cc(N)c(C)cc3nc3cc(C)c(Nc4ccccc4)cc32)cc1`: -73.5% (active); `COC[C@@H](C)n1c(C2CCOCC2)nc2c1C1C=C(OC)C(c3c(C)noc3C)=CC1N=C2` (stereo not given in full): 18.5%; `Cc1nc(Nc2n[nH]c3c2CN(C(=O)N[C@H](CN(C)C)c2ccccc2)C3(C)C)c2sccc2n1`: -87% (active).
Turning to `Cc1cc(N(CCNc2ccnc3cc(Cl)ccc23)Cc2ccc3c(c2)OCO3)nc(N2CCCC2)n1`, the growth was 18.2%.
Next, `CC1CCC(n2cnc3c(Cl)ncnc32)O1` (stereo not given): 104%; `CC/C(=C(\c1ccc(OCCN2CCCCCCC2)cc1)c1ccc(OC(=O)C2CCCCC2)cc1)c1ccc(Cl)cc1`: 108%.
The figure for `COCCN1CCN(Cc2ccc(-c3n[nH]c4c3C(=O)c3c(NC(=O)NN5CCOCC5)cccc3-4)cc2)CC1` is -44.9% (active).
